# Sampled rows, rich in hits. Any-hit rate of the full collection: about 22%.
# CYP2C9 inh: inhibitors of human CYP2C9; CYP2C9 Supersomes, luciferin-H conversion, luminescence; inhibition, % at 5 µM; 20% of 96,000 active;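 active means blocking of liver enzyme CYP2C9 beyond about 50% at 5 µM, limit read from the data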
# Target sequence (P11712 whole entry, looked up): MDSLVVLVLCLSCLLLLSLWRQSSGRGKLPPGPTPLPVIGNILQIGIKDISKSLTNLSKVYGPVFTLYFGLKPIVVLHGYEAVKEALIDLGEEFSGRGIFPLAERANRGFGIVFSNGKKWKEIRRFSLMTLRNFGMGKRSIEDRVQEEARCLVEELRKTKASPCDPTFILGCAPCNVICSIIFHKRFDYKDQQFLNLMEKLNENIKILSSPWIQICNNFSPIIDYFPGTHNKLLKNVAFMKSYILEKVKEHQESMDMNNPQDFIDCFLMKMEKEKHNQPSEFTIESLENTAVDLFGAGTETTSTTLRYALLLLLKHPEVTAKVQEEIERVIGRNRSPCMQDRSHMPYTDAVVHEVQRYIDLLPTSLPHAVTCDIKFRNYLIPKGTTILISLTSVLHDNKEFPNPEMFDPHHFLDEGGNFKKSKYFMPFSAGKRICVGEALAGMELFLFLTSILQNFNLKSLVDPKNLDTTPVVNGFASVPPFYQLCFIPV
# Measles CPE: protection of cells from measles virus. Measles virus-infected cells, CPE protection, absorbance. protection (pct of control), % at 4 µM. 1.5% of 140,000 active. AID 841; in the data active means protection mostly above about 24%, no sharp cut-off; inactive means mostly below about 26%
# CYP2C19 activ: cytochrome P450 2C19 (human) activation | P33261 | activation factor at 5 µM | 96,000 tested, under 10 active | recombinant CYP2C19, luciferin-H EGE luminescence; hits give high values; 0 = fully inhibited enzyme, 1 = untreated enzyme;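 active means activation factor of at least 2 at 5 µM in the primary screen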;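 further: 0 = wells with 2.5 mM tranylcypromine and 1 = vehicle-only wells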
# CYP2C9 activ: CYP2C9 (human) activation. P11712. recombinant CYP2C9, luciferin-H conversion, luminescence; hits give high values; factor 1 = untreated enzyme, 0 = blocked. activation factor at 5 µM. 1.4% of 96,000 active. AID 1024;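 active means activation factor of 2 or more for CYP2C9 at a 5 µM dose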;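 further: 0 = sulfaphenazole-blocked wells and 1 = vehicle-only wells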
# CYP2C19 inh: blocks human cytochrome P450 2C19. 21% of 96,000 active. AID 778. inhibition, % at 5 µM. P33261. CYP2C19 Supersomes, luciferin-H EGE luminescence, 30 min;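 active means CYP2C19 inhibition above a set limit at 5 µM in the primary screen, cut at about 50% in these data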;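 further: plate controls were negative control wells for no effect and 2.5 mM tranylcypromine positive control for full effect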
# The depositor's hits bear a star; x = not tested or not shown.
SMILES,CYP2C9 inh,Measles CPE,CYP2C19 activ,CYP2C9 activ,CYP2C19 inh
CCOCC(=O)Nc1nnc(C)s1,-8,3,1,1.1,-3
CCOC(=O)c1c(N)c(C#N)c2n1CCCC2,-4,5,1,1,1
Cn1c(=O)n(C)c2cc(C(=O)c3ccccc3)ccc21,2,5,0.9,1,8
COC(=O)c1ccccc1NC(=O)CSc1nc2ccccc2c(=O)[nH]1,59*,14,0.7,0.4,28
O=C(NCc1cccs1)c1cc2ccccc2o1,18,4,0.4,0.8,56*
O=C(NCCC1=CCCCC1)C1CCN(C(=O)c2ccc(Br)cc2)CC1,x,30*,x,x,x
COc1ccccc1C(=O)OCC(=O)Nc1ccc(OC(F)F)cc1,29,1,0.5,0.7,53*
O=C(CNS(=O)(=O)c1cccc(Cl)c1)OCc1csc(-c2ccccc2)n1,x,14,x,x,x
COc1cccc(CNc2cc(CSc3ccc(Cl)cc3)nc(C)n2)c1,96*,2,0.1,0,94*
NC(=O)CSc1nc(N)c2c3c(sc2n1)CCCCC3,35,15,0.3,0.7,67*
COc1ccc(OC)c(S(=O)(=O)Nc2cccc(F)c2)c1,68*,1,0.1,0.3,89*
O=C(Cc1ccccc1)N/N=C/c1ccccc1OCc1ccc(Cl)cc1,62*,37,0.8,0.4,24
CSc1nnc(Cc2cc(=O)[nH]c(=O)[nH]2)n1-c1cccc(C)c1,-8,4,1.2,1.1,-22
COC(=O)C1=C(C)N(c2cccc(Cl)c2)C(=O)C1,23,0,0.4,0.8,64*
COc1ccccc1CN(CC(=O)NCc1ccco1)C(=O)CNS(=O)(=O)c1ccccc1,11,7,0.8,0.9,16
Cc1ccc(-c2noc(CCC(=O)NCCN3CCOCC3)n2)cc1,6,19,0.8,0.9,24
CCc1ccc(-c2nc(CS(=O)CC(=O)NCc3cccnc3)c(C)o2)cc1 (configuration not stated),70*,5,0.8,0.3,15
Cc1ccc(S(=O)(=O)/C(C#N)=C/c2c[nH]c3ccccc23)cc1,-106,10,1.1,2.1*,-13
CCSc1ccc2nnc(-c3ccc(F)cc3)n2n1,4,15,0.8,1,22
c1cncc(-c2nc(N3CCCCCC3)c3ccccc3n2)c1,77*,21,0.6,0.2,39
CCSc1nc2[nH]ncc2c(=O)[nH]1,x,20,x,x,x
COc1cc(O)c2c(c1)COC2=O,x,5,x,x,x
O=C(c1cccc(C(=O)N2CCN(Cc3ccccc3)CC2)c1)N1CCN(Cc2ccccc2)CC1,82*,3,0,0.2,97*
CCOc1ccccc1-n1nnnc1SCC(=O)Nc1cc2oc3ccccc3c2cc1OC,51*,6,1,0.5,-4
CC(C)(C)c1ccc(S(=O)(=O)CC(O)CSc2nc3c(cc2C#N)CCCC3)cc1 (configuration not stated),78*,6,0.6,0.2,36
SMILES,CYP2C9 inh,Measles CPE,CYP2C19 activ,CYP2C9 activ,CYP2C19 inh
CCN(Cc1ccccc1)C(c1cc2ccc(C)cc2[nH]c1=O)c1nnnn1CCOC (configuration not stated),55*,7,0.9,0.4,7
CCn1c(CSCc2ccc(F)cc2)nnc1SCC(=O)N1CCN(c2ccccc2)CC1,58*,5,0.2,0.4,80*
CC(=O)N(/N=C1\Sc2ccccc2C1=O)c1ccccc1C,30,7,0.6,0.7,39
Cc1ccc(NC(=O)COc2ccc(CCO)cc2-n2nc3ccccc3n2)cc1C,x,4,x,x,x
Cn1cc(/C=C(\C#N)C(=O)Nc2ncc(Cc3cccc(Cl)c3)s2)c2ccccc21,x,4,x,x,x
COc1ccc(C(=O)N2CCC(C(=O)Nc3ccc4c(c3)OCCO4)CC2)cc1,11,13,1,0.9,-3
CCc1nc2c(nnn2Cc2ccc(F)cc2)c(=O)[nH]1,10,12,0.1,0.9,88*
Cn1c(=O)c2c(nc(-n3ccnc3)n2C)n(C)c1=O,-9,7,1.1,1.1,-10
COCCn1c(SCC(=O)NCc2ccc3c(c2)OCO3)nnc1-c1c[nH]c2ccccc12,69*,14,0.4,0.3,59*
Cc1ccc(C2(C)NC(=O)N(CC(=O)Nc3cc(S(=O)(=O)N4CCOCC4)ccc3C)C2=O)cc1 (configuration not stated),x,5,x,x,x
Cc1cc(C(=O)COC(=O)C2=NNC(=O)CC2)c(C)n1-c1cccc(C(F)(F)F)c1,81*,20,0.2,0.2,78*
O=C(/C=C\Nc1cccc(F)c1)c1cccs1,20,6,0.4,0.8,55*
COc1ccccc1CN(Cc1cc2c(C)ccc(C)c2[nH]c1=O)Cc1nnnn1Cc1ccco1,80*,20,0.4,0.2,60*
CCOC(=O)Cc1csc(SCC(=O)/C(C#N)=C(\C)N)n1,19,9,0.1,0.8,95*
CCOc1ccc(CC2c3cc(OCC)c(OCC)cc3CCN2C(=O)c2cc(OC)c(OC)c(OC)c2)cc1OCC (configuration not stated),60*,1,0.3,0.4,65*
COC(=O)c1ccc(CSc2nnc(CS(=O)Cc3ccc(Br)cc3)n2-c2ccccc2)cc1 (configuration not stated),x,3,x,x,x
COc1cccc2sc(N(C)c3ccccc3)nc12,10,4,0.2,0.9,78*
COc1cccc(C2=NOC(C(=O)NC(C)(C)C)C2)c1 (configuration not stated),-3,19,0.7,1,28
O=C(/C=C/Nc1cccc(F)c1)c1ccco1,9,11,0.8,0.9,20
COc1ccc(CNC(C)(C)C)cc1Cl,0,5,1.1,1,-6
COc1ccc(S(=O)(=O)Nc2ccc(S(=O)(=O)N3CCOCC3)cc2)cc1C,93*,4,0.2,0.1,76*
Cc1ccc(NC(=O)CC(O)(C(F)(F)F)C(F)(F)F)cc1,20,7,0.4,0.8,59*
O=C(COC(=O)C1CCN(S(=O)(=O)c2ccccc2)CC1)NC(=O)c1ccc(OC(F)F)cc1,x,23,x,x,x
COc1ccc(CCNC(=O)CSc2cc(=O)[nH]c(N)n2)cc1OC,-9,7,1,1.1,-3
CC(OC(=O)c1ccc2ccccc2n1)C(=O)Nc1ccc(N2CCOCC2)cc1 (configuration not stated),13,7,1,0.9,4
CC(C)(C)c1cc(NCCCn2ccnc2)n2ncc(-c3ccc(Cl)cc3)c2n1,66*,3,0.9,0.3,8
O=C1c2ccccc2C(=O)N1CCCc1nc2ccccc2c(=O)n1-c1cccnc1,63*,4,0.5,0.4,48
O=C(CN1CCC2(CC1)OCCO2)c1c[nH]c2ccccc12,3,4,0.2,1,81*

# Compound activity from PubChem BioAssay.
